{
  "source": "PubChem BioAssay AID686978",
  "about": "(National Center for Advancing Translational Sciences (NCATS), 2013)",
  "note": "Values joined by “and” are separate entries in the source; they are usually repeats but may differ in a detail not shown here. Identical values can stand only once. Hit rate of the full screen: of about 420,000 compounds, about 64,000 (15%) were called active. About 27% were inconclusive and are not listed. The list is a sample of the results. Unmarked numbers belong to inactive results. Calls follow the shape of the dose curve; as a rule, active = well fitted inhibition curve with a large enough effect; inconclusive = small, poorly fitted or top-dose-only effect; inactive = flat fitted curve, though single readings scatter. Peptide text beside a SMILES is read from it. * marks the point of attachment. Bz = O=C(c1ccccc1)*",
  "data": [
    {"experiment": "qHTS for Inhibitors of human tyrosyl-DNA phosphodiesterase 1 (TDP1): qHTS in cells in absence of CPT; also: nearly all actives have a fitted effect of over 55% in size; also: potency is read from the fitted curve at half-maximal effect; as to activity change, negative = growth inhibition: % is scaled to controls: 0 for no effect and ±100 for the full control effect", "conditions": "DT40 Tdp1-/- hTDP1 cells, no CPT, ATP luminescence, 48 h; activity change, negative = growth inhibition: at 46.2 µM (top of the series)", "outline": "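Seeded 400 DT40-hTDP1 cells/well (vehicle DMSO, no 20 nM CPT); pinned compounds; ≥48 hr at 37 °C; CellTiter-Glo luminescence as viability measure.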", "units": {"activity change, negative = growth inhibition": "%"}, "values": [
      {"smiles": "Cc1cc(N=Nc2ccc3ccccc3c2)ccc1O", "activity change, negative = growth inhibition": -5.46},
      {"smiles": "Cc1ccnc(NS(=O)(=O)c2ccc(NC(=O)c3oc4ccc(F)cc4c3C)cc2)n1", "activity change, negative = growth inhibition": 16.5},
      {"smiles": "CCc1nnc(SCc2cccc(F)c2)nc1CC", "activity change, negative = growth inhibition": -0.858},
      {"smiles": "CCc1nnc(NC(=O)CCC(=O)NCc2ccccc2OC)s1", "activity change, negative = growth inhibition": 5.54},
      {"smiles": "Cc1ccc(NC(=O)c2oc3ccccc3c2C)c([N+](=O)[O-])c1", "activity change, negative = growth inhibition": -25},
      {"smiles": "COC(CNC(=O)Cn1ncc2ccsc2c1=O)OC", "activity change, negative = growth inhibition": -4.15},
      {"smiles": "Cc1ccc(-n2cnc3ncnc(-c4ccccc4)c32)cc1", "activity change, negative = growth inhibition": -16.9},
      {"smiles": "O=C(COC(=O)c1cncc(Br)c1)Nc1ccc(S(=O)(=O)N2CCOCC2)cc1", "activity change, negative = growth inhibition": -12.7},
      {"smiles": "CC(=O)C[C@@H](O)CC(=O)[C@H]1OC(=O)CCCCCCc2ccccc21", "activity change, negative = growth inhibition": -9.45},
      {"smiles": "C=CCc1ccc(OCC(O)CN2CCN(Cc3ccccc3)CC2)c(OC)c1", "note": "(stereo not drawn)", "activity change, negative = growth inhibition": -1.24},
      {"smiles": "CCC(C)Nc1oc(-c2ccc(COc3ccc(Cl)cc3)o2)nc1C#N", "note": "(stereo not drawn)", "Potency": "23.1 µM (active)"},
      {"smiles": "CSc1ccc(CCNC(=O)CS(=O)(=O)Cc2nc(-c3ccccc3F)oc2C)cc1", "activity change, negative = growth inhibition": -25.8},
      {"smiles": "Cc1cc(Cl)c(S(=O)(=O)NCc2cccnc2)cc1OCC(N)=O", "activity change, negative = growth inhibition": -3.14},
      {"smiles": "CCCN(CCC)C(=O)C1CCCN(c2ncnc3c2nc2n3CCCCC2)C1", "note": "(stereo not drawn)", "Potency": "20.6 µM (active)"},
      {"smiles": "N/C(=N\\OC(=O)/C=C/c1ccccc1)c1ccc(Br)cc1", "activity change, negative = growth inhibition": -11.8},
      {"smiles": "NS(=O)(=O)c1ccc(CCNC(=O)c2ccc(Cl)cc2[N+](=O)[O-])cc1", "activity change, negative = growth inhibition": -6.5},
      {"smiles": "COc1ccc(CC(=O)Nc2ccccc2NC(=O)c2ccco2)cc1OC", "activity change, negative = growth inhibition": -8.13},
      {"smiles": "CCC(Cc1ccccc1)NC(=O)C1CCCCC1", "note": "(stereo not drawn)", "activity change, negative = growth inhibition": -2.07},
      {"smiles": "O=C(O)CSCNC(=O)CC12CC3CC(CC(C3)C1)C2", "activity change, negative = growth inhibition": -7.57},
      {"smiles": "CC1CCCCN1C(=O)CCS(=O)(=O)Cc1ccccc1", "note": "(stereo not drawn)", "activity change, negative = growth inhibition": -3.87},
      {"smiles": "O=C(c1snnc1-c1ccccc1)N1CCOCC1", "activity change, negative = growth inhibition": 7.46},
      {"smiles": "C/C(=N/OC(=O)c1c(-c2c(F)cccc2Cl)noc1C)c1cnccn1", "activity change, negative = growth inhibition": 23.1},
      {"smiles": "Cc1ccccc1Cn1nc(C)c(NC(=O)C(F)(F)F)c1C", "activity change, negative = growth inhibition": 9},
      {"smiles": "Cc1ccc(C(=O)NC(=S)NCc2cccnc2)cc1", "activity change, negative = growth inhibition": -23.8},
      {"smiles": "COc1ccc(NS(=O)(=O)c2cc(NC(=O)C3CCCCC3)ccc2N2CCOCC2)cc1", "Potency": "13 µM (active)"},
      {"smiles": "COc1ccc(CCNc2nc3ccc(C)cc3n3cnnc23)cc1OC", "Potency": "16.4 µM (active) and 23.1 µM (active)"},
      {"smiles": "COC(=O)[C@@]1(Cc2ccc(F)cc2)[C@H]2c3cc(C(=O)N(C)C)n(CCc4c[nH]c5ccc(OC)cc45)c3C[C@H]2CN1C(=O)c1ccccc1", "Potency": "23.1 µM (active)"},
      {"smiles": "Cc1cc(-c2n[nH]c(=S)n2-c2ccc(C)c(C)c2)no1", "activity change, negative = growth inhibition": -4.09},
      {"smiles": "COc1ccccc1/C=C/C(=O)NC1CC2CCC1C2", "note": "(stereo not drawn)", "activity change, negative = growth inhibition": -20.8},
      {"smiles": "CN(C)/C=C/C(=O)c1cnc2sccn2c1=O", "activity change, negative = growth inhibition": 1.42},
      {"smiles": "COc1ccccc1-c1n[nH]nc1C1=CC(=O)CC(C)(C)C1", "activity change, negative = growth inhibition": -0.842},
      {"smiles": "OCC1(CCOc2ccccc2)CCN(Cc2cn[nH]c2-c2ccccc2)CC1", "activity change, negative = growth inhibition": 2.32},
      {"smiles": "Cc1ccc2c(C)c(C(=O)N3CCC(N4CCC(C(=O)NC5CC5)CC4)CC3)oc2c1", "activity change, negative = growth inhibition": -6.02},
      {"smiles": "O=C(O)C#Cc1cccc2ccccc12", "activity change, negative = growth inhibition": 4.33},
      {"smiles": "COc1ccc(NC(=O)Nc2cccc(-c3noc(C)n3)c2)cc1", "Potency": "inactive"},
      {"smiles": "CCOC(=O)c1ccc(NC(=O)c2c(NCc3cccs3)sc3c2CCCC3)cc1", "Potency": "20.6 µM (active)"},
      {"smiles": "O=c1c(-c2ccccc2)coc2c(CN3CCOCC3)c(O)ccc12", "activity change, negative = growth inhibition": -9.85},
      {"smiles": "CCc1nc2c(OCc3ccc(Cl)cc3Cl)cccn2c1N(C)C(=O)C(C)C", "Potency": "8.2 µM (active)"},
      {"smiles": "O=C(/C=C/c1ccco1)NC(=S)N1CCCCC1", "activity change, negative = growth inhibition": -10.6},
      {"smiles": "O=C(COC(=O)Cc1ccccc1F)NNC(=O)c1ccc(Cl)cc1", "activity change, negative = growth inhibition": -7.42},
      {"smiles": "Nc1ncc(S(=O)(=O)Nc2ccc(OC(F)(F)F)cc2)cn1", "activity change, negative = growth inhibition": -22.8},
      {"smiles": "O=S(=O)(c1ccc(Br)cc1)n1ccc2ccccc21", "Potency": "18.4 µM (active)"},
      {"smiles": "COc1cc(C2/C(=C(\\O)c3ccc4c(c3)CC(C)O4)C(=O)C(=O)N2c2nnc(C)s2)cc(OC)c1OC", "note": "(stereo not drawn)", "activity change, negative = growth inhibition": 11.4},
      {"smiles": "Fc1ccc2nc(-c3ccccc3)nc(SCc3nnc(-c4ccccc4)o3)c2c1", "Potency": "23.1 µM (active)"},
      {"smiles": "CCN(C(=O)COC(=O)c1sccc1C)c1c(N)n(Cc2ccccc2)c(=O)[nH]c1=O", "activity change, negative = growth inhibition": -24.8},
      {"smiles": "CCN(CC)C(=O)CSc1nc2ccccc2o1", "activity change, negative = growth inhibition": 1.48},
      {"smiles": "Oc1ccc(-c2[nH]ncc2-c2nc3ccccc3s2)c(O)c1", "activity change, negative = growth inhibition": 10.6},
      {"smiles": "O=C(OCC1OC(Oc2ccc(O)cc2)C(O)C(O)C1O)c1ccccc1", "note": "(stereo not drawn)", "activity change, negative = growth inhibition": -2.28},
      {"smiles": "O=C1CCCC(O)=C1N=Nc1ccc2ncsc2c1", "activity change, negative = growth inhibition": -12.3},
      {"smiles": "O=C(NC(Cc1ccccc1)C(=O)N1CCCC1C(=O)O)c1ccccc1", "note": "(stereo not drawn) (Bz-Phe-Pro-OH; configuration not given here)", "activity change, negative = growth inhibition": 2.72},
      {"smiles": "COc1ccc(Cl)cc1S(=O)(=O)N1CCC(O)(c2ccc(Cl)cc2)CC1", "activity change, negative = growth inhibition": -23.4},
      {"smiles": "Cc1cc(C)n2c(Nc3c(C)cccc3C)c(CCc3ccccc3)nc2n1", "Potency": "16.4 µM (active)"},
      {"smiles": "COc1ccc2oc(=O)c(-c3cn4c(n3)sc3cc(OC)ccc34)cc2c1", "activity change, negative = growth inhibition": -13.4},
      {"smiles": "Cc1ccnc(NC(=O)C(C)N2C(=O)c3ccccc3C2=O)c1", "note": "(stereo not drawn)", "activity change, negative = growth inhibition": 24.5},
      {"smiles": "Cc1ccn(CC(=O)N2N=C(C(F)F)CC2(O)C(F)F)n1", "note": "(stereo not drawn)", "activity change, negative = growth inhibition": -0.589},
      {"smiles": "O=C(CNC(=O)c1ccccc1Br)NNC(=O)c1cccs1", "activity change, negative = growth inhibition": 3.7},
      {"smiles": "Cc1ccc(C)c(NC(=O)C2CC(=O)N(C(C)C)C2)c1", "note": "(stereo not drawn)", "activity change, negative = growth inhibition": -3.74},
      {"smiles": "CCOc1ccccc1N(CC)C(=O)c1cc2ccc3cccnc3c2[nH]1", "Potency": "5.8 µM (active)"},
      {"smiles": "CCCC(=O)Nc1nc2ccc(NC(=O)c3c(F)c(F)c(OC)c(F)c3F)cc2s1", "Potency": "0.651 µM (active)"},
      {"smiles": "CCOC(=O)c1cc2cc(C)ccc2[nH]1", "activity change, negative = growth inhibition": -17.6},
      {"smiles": "Cc1nc([N+](=O)[O-])c(NCCCO)n1Cc1ccccc1", "activity change, negative = growth inhibition": 2.67},
      {"smiles": "Cc1nc(NNC(=O)c2ccccc2)cc(-c2ccccc2)n1", "activity change, negative = growth inhibition": -10.7},
      {"smiles": "CCSc1nc2sc3c(c2c(=O)[nH]1)CC(C)(C)OC3", "activity change, negative = growth inhibition": -19.9},
      {"smiles": "Cc1ccc(C)c(S(=O)(=O)Nc2cc(C)on2)c1", "activity change, negative = growth inhibition": 24.7},
      {"smiles": "O=C(CSc1ncn[nH]1)Nc1ccc(Br)cc1Br", "activity change, negative = growth inhibition": -4.44},
      {"smiles": "CCOC(=O)C(Sc1ncc(C#N)c(N)n1)C(C)C", "note": "(stereo not drawn)", "activity change, negative = growth inhibition": -16.3},
      {"smiles": "O=C(O)C1CCN(S(=O)(=O)N2CCOCC2)CC1", "activity change, negative = growth inhibition": 0.819},
      {"smiles": "CCOCc1nnc(NC(=O)CCC2CCCCC2)s1", "activity change, negative = growth inhibition": -26.3}
    ]}
  ]
}
